Experimental data reported in the supplement of paper PMC11732987, “Enantioselective OTUD7B fragment discovery through chemoproteomics screening and high-throughput optimisation” (Communications Chemistry, 2025).

Legend:
Test in all cases: log2 ratio of Biotin-Ahx-Ub-VS probe labelling (fragment/DMSO); higher = less target engagement (more negative = stronger competition), active = hit call of the paper (q ≤ 0.05, log2 ratio ≤ -1)
Details in all cases: compound concentration: 200 uM; treatment time: 3 h
USP42 = molecular target: T1, USP42 (UniProt Q9H9J4)
T1 sequence (whole entry): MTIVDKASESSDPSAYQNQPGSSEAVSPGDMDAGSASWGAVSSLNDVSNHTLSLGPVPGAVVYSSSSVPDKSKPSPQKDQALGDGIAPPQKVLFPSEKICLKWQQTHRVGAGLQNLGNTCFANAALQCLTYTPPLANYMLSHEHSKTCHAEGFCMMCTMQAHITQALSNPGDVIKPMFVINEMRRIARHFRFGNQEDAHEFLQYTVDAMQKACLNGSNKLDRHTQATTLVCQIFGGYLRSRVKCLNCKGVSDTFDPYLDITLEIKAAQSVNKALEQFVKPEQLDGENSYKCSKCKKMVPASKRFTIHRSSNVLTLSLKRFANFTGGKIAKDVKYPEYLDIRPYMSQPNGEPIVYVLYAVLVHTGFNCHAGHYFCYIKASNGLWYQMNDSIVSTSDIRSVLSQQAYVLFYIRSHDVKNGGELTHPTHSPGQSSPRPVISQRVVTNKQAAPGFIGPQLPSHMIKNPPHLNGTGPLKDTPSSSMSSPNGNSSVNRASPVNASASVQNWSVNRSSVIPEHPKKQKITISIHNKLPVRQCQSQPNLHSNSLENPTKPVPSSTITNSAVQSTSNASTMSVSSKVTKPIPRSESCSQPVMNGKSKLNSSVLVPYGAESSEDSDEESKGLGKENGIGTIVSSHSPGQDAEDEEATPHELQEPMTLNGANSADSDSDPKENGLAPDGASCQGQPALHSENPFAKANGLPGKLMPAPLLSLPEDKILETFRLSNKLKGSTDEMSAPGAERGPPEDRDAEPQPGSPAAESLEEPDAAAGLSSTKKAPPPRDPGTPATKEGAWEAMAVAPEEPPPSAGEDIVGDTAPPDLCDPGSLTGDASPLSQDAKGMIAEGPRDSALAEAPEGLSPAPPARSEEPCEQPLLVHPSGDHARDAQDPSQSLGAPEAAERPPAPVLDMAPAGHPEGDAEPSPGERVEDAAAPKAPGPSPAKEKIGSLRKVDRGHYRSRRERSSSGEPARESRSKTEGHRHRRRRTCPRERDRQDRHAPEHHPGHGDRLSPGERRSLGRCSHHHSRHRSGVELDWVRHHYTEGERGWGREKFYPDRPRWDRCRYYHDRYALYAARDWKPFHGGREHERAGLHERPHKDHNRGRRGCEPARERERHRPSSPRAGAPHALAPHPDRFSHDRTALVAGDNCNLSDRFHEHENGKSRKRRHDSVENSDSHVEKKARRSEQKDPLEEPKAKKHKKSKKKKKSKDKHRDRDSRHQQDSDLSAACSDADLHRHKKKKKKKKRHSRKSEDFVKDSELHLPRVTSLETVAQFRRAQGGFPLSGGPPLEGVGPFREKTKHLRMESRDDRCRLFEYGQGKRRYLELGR
Method in brief: (§1)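 Each value is an average log2 ratio of fragment to vehicle, tested by unpaired t-test. The underlying Spectronaut label-free quantities were global-median-normalised, and only proteins with ≥2 unique peptides were included. Triplicate HEK293T lysate samples (495 µg) were exposed to fragment at 200 µM or vehicle for 3 h, then to Biotin-Ahx-Ub-VS at 0.5 µM final for 1 h, before NeutrAvidin enrichment of labelled DUBs, LysC and trypsin digestion, and diaPASEF LC-MS/MS.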

USP46 = USP46 (UniProt P62068)
USP46, sequence (P62068 whole entry): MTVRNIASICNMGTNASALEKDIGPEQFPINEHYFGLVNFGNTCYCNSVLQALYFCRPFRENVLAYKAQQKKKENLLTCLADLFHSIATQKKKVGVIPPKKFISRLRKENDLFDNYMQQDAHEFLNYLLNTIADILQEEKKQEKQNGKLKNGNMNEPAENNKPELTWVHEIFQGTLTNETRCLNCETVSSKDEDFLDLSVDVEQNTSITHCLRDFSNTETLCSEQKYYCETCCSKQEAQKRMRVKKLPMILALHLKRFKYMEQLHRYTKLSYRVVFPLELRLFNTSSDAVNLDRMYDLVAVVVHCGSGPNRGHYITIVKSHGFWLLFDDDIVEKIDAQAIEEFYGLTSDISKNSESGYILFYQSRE
Method in brief: as §1

USP47 = molecular target: T2, USP47 (UniProt Q96K76)
T2 sequence (whole entry): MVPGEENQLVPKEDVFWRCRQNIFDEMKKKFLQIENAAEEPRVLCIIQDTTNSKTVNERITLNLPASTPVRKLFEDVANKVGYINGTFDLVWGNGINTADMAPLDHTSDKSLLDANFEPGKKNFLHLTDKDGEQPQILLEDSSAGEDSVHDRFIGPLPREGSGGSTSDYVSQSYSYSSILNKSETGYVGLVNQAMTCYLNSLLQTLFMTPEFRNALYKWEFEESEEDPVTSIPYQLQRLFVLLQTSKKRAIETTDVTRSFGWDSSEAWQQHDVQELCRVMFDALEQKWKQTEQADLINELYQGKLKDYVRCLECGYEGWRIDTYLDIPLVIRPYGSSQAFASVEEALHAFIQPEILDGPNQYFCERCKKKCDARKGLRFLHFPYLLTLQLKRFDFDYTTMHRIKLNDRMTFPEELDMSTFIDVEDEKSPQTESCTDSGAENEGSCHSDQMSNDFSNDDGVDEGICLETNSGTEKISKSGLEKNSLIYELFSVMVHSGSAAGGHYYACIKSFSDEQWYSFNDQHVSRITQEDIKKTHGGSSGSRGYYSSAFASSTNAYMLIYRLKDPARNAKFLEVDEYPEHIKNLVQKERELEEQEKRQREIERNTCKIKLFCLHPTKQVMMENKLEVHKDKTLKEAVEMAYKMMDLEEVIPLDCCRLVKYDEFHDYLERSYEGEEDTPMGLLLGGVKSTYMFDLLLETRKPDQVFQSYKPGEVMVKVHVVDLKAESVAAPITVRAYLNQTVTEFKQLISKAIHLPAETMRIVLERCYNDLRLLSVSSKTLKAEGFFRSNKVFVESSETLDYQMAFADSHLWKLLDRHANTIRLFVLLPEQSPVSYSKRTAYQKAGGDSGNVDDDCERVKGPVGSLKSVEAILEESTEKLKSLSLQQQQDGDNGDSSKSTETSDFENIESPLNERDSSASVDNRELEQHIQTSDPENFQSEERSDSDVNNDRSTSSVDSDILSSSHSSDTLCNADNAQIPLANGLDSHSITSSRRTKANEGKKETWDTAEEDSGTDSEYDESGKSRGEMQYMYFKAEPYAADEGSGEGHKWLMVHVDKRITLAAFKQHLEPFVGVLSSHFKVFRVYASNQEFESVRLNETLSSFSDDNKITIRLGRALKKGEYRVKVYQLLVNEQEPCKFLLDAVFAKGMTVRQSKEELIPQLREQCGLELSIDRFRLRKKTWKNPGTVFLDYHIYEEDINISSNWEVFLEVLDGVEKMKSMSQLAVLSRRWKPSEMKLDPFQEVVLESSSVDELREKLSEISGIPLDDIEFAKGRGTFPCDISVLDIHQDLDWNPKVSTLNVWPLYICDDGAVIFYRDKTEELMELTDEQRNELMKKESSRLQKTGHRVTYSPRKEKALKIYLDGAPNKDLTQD
Method in brief: as §1

USP48 = molecular target: T3, USP48 (UniProt Q86UV5)
T3 sequence (whole entry): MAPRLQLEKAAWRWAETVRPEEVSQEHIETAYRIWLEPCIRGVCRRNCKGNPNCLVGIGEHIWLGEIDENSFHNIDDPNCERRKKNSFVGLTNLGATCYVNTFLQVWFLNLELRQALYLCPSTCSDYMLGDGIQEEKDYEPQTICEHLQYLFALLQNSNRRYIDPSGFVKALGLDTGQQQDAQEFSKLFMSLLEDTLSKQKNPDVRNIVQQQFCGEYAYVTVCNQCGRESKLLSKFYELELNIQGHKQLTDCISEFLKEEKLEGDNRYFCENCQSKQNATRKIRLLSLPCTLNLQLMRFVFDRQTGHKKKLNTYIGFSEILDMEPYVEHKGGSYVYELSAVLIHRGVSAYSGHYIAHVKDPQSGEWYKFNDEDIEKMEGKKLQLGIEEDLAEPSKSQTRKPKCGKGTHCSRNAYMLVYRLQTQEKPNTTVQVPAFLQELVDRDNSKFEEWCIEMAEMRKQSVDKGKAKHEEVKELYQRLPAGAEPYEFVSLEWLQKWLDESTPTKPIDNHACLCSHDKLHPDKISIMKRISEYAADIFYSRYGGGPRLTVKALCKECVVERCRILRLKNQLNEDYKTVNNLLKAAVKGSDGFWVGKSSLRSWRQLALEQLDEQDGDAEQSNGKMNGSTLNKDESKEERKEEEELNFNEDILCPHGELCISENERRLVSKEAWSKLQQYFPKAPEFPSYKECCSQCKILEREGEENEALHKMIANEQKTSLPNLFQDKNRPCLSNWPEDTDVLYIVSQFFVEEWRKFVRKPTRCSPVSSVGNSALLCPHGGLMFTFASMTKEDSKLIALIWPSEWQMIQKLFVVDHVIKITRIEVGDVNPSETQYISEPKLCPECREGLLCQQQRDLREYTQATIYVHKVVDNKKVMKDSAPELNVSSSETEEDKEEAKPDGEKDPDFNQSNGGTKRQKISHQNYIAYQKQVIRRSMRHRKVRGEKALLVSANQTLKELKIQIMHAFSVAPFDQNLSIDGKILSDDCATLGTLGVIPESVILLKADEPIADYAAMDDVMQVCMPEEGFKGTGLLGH
Method in brief: as §1

USP5 = molecular target: T4, USP5 (UniProt P45974)
T4 sequence (whole entry): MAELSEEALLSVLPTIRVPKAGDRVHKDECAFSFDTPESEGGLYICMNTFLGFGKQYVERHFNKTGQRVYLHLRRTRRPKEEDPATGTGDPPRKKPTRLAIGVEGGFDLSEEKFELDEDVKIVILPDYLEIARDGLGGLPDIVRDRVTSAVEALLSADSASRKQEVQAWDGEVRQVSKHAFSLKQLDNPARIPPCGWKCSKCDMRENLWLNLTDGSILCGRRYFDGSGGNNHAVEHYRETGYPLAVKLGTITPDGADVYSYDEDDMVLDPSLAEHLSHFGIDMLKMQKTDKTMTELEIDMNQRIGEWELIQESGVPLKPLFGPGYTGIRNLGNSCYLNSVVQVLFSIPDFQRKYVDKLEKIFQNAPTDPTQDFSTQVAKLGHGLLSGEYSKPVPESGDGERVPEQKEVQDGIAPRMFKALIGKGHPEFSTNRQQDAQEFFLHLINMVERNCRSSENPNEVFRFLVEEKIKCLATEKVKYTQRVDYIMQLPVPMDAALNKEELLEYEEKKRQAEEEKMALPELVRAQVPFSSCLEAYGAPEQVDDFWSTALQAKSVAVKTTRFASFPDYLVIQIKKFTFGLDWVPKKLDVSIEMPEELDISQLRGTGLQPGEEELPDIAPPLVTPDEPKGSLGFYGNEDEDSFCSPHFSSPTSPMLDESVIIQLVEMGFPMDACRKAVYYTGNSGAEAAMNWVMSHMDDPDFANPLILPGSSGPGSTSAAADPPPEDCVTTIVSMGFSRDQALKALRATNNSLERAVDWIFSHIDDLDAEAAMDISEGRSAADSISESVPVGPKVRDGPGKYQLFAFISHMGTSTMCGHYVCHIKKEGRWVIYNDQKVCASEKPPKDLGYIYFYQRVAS
Method in brief: as §1

USP54 = USP54 (UniProt Q70EL1)
USP54, sequence (Q70EL1 whole entry): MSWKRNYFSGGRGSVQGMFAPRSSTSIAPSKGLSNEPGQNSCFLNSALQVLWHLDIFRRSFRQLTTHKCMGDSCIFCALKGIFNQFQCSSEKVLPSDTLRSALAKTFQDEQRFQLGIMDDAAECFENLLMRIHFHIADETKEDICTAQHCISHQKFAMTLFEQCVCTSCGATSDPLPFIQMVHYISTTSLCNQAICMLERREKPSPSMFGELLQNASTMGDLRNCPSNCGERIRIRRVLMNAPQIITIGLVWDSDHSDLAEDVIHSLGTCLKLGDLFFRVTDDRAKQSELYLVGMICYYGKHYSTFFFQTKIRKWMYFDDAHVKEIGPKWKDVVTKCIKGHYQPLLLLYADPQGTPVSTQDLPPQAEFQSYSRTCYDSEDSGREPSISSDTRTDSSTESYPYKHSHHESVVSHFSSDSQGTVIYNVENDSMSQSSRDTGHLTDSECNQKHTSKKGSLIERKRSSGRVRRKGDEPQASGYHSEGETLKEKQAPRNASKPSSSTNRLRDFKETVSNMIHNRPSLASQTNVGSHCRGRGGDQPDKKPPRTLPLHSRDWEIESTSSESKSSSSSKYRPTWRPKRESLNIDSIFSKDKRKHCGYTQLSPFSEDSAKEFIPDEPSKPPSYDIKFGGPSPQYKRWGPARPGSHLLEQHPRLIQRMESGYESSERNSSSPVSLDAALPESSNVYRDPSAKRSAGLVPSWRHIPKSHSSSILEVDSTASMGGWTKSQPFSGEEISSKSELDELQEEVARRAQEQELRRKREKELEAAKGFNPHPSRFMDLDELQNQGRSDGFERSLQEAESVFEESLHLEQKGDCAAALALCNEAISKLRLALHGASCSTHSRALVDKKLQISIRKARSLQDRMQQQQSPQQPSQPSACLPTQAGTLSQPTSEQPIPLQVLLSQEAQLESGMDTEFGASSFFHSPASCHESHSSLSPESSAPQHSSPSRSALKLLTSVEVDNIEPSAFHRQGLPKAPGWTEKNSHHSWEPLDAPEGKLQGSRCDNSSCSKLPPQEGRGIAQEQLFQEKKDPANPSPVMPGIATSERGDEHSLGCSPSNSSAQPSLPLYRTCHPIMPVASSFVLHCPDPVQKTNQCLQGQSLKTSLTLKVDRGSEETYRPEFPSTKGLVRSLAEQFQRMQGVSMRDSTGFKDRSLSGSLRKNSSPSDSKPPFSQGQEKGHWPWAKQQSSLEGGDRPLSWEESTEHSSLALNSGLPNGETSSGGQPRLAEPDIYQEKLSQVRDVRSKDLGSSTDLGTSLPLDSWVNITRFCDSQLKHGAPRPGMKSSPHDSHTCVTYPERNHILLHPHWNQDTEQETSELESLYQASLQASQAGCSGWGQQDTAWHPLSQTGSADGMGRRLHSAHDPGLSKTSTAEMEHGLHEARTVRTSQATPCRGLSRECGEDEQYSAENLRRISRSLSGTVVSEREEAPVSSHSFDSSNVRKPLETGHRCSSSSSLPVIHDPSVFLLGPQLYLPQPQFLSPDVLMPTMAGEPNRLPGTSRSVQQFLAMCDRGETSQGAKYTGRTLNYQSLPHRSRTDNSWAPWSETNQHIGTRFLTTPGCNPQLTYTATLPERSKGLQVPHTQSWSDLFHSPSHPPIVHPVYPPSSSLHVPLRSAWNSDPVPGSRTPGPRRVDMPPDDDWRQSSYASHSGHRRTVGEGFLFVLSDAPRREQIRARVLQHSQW
Method in brief: as §1

USP7 = USP7 (UniProt Q93009)
Method in brief: as §1

USP8 = molecular target: T5, USP8 (UniProt P40818)
T5 sequence (whole entry): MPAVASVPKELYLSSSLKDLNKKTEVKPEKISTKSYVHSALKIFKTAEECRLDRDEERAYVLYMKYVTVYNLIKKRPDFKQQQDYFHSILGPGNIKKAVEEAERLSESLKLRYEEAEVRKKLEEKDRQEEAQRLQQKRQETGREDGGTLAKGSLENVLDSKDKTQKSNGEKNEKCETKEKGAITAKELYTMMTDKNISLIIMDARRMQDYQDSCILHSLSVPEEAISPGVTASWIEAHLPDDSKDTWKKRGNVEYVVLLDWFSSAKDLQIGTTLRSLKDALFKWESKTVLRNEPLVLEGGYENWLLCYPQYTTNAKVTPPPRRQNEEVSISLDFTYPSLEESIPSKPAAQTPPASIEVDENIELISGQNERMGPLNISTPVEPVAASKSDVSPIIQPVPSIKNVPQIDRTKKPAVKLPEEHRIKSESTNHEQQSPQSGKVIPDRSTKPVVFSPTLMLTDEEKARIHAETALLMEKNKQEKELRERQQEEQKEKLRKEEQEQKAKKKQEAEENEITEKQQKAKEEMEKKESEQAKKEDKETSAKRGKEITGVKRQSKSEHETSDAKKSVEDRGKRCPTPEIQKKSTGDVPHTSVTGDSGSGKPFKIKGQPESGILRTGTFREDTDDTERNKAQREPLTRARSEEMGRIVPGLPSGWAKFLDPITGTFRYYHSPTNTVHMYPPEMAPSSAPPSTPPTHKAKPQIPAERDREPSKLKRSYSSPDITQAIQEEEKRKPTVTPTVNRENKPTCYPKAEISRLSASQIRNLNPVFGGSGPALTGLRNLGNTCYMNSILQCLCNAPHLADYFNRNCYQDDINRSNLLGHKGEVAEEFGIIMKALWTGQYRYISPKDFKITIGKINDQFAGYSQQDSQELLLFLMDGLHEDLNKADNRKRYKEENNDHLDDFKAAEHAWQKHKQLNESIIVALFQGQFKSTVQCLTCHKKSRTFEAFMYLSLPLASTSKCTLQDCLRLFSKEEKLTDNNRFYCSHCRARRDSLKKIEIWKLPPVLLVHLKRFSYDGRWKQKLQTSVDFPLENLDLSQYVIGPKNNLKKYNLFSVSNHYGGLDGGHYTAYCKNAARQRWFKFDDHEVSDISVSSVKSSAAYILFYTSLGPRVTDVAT
Method in brief: as §1

USP9X = USP9X (UniProt Q93008)
USP9X, sequence (Q93008 whole entry): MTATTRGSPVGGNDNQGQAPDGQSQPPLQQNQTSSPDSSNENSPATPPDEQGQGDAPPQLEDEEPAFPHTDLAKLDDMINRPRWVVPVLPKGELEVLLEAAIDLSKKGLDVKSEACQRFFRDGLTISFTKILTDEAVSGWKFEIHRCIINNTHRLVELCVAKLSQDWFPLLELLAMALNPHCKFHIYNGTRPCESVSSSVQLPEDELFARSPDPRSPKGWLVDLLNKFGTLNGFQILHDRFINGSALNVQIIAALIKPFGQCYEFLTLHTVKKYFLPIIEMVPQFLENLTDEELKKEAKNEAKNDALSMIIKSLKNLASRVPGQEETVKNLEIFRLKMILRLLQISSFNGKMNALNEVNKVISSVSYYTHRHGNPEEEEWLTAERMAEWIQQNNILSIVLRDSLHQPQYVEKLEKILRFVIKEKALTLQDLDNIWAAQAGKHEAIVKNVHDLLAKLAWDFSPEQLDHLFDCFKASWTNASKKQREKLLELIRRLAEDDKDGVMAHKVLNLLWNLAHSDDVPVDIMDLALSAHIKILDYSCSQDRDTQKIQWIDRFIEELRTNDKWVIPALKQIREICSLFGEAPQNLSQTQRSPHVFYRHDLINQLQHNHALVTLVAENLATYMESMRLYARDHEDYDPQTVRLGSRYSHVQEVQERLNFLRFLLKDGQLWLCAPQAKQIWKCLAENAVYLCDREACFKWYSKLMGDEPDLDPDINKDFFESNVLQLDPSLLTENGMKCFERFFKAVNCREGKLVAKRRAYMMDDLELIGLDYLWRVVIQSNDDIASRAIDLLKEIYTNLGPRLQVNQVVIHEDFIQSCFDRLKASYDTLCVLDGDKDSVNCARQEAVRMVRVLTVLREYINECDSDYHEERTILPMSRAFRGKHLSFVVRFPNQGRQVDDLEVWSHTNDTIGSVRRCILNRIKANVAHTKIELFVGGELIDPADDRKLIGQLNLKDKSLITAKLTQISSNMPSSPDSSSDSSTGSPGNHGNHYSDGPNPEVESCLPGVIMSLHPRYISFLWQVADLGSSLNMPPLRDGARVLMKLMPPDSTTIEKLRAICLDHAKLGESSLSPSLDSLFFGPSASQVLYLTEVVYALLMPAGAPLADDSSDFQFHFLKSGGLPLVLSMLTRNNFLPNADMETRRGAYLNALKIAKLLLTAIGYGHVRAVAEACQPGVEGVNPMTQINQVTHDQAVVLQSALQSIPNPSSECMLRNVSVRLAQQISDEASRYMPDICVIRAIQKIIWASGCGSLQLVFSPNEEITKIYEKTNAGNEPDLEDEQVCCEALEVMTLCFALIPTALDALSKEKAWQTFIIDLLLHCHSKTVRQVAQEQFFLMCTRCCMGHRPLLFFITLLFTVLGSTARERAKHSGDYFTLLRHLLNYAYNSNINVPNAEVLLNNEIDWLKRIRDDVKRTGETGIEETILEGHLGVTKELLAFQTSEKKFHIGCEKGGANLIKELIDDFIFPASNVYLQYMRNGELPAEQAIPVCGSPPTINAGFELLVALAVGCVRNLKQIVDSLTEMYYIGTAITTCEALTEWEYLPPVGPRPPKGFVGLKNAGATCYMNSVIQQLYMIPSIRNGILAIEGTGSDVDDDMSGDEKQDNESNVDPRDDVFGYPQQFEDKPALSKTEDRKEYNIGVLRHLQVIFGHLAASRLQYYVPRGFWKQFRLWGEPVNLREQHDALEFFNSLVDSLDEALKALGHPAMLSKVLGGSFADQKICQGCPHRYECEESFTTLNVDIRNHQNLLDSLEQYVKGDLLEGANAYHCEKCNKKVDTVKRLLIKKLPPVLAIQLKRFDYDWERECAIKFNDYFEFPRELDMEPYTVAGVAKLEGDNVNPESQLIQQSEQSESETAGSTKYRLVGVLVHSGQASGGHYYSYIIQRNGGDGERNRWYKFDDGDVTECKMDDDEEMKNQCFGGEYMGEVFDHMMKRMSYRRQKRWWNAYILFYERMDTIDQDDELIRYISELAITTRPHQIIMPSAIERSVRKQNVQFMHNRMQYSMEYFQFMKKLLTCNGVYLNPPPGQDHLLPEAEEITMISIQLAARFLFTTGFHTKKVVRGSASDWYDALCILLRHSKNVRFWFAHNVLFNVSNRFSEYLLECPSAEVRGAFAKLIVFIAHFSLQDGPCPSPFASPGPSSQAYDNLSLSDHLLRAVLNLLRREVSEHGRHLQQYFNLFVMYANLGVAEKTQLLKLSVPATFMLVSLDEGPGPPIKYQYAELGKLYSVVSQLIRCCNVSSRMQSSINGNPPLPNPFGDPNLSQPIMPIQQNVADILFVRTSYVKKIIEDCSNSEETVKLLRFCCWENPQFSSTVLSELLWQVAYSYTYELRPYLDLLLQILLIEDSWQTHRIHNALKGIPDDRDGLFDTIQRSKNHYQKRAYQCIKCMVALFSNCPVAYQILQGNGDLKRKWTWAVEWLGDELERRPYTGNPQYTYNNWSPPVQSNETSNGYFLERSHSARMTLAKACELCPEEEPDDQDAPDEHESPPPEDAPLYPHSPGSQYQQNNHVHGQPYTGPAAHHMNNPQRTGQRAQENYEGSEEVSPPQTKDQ
Method in brief: as §1

UniProt O00487 = molecular target: UniProt O00487
UniProt O00487, sequence (O00487 whole entry): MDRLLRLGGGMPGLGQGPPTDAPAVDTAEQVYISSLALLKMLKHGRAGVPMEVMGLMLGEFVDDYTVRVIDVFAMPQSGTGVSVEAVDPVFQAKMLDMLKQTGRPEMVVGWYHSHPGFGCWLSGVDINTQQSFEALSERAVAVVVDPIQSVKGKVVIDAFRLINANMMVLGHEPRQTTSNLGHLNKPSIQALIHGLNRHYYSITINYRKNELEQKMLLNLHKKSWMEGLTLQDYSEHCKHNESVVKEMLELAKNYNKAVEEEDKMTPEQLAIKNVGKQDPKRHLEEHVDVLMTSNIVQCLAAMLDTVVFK
Method in brief: as §1

Measured: log2 ratio of Biotin-Ahx-Ub-VS probe labelling

O=C(CCl)N1CCCC2CCCCC21 (stereo not given)
inactive: USP42 0.484 | USP46 -0.132 | USP47 -0.696 | USP48 -0.516 | USP5 0.0316 | USP54 0.268 | USP7 -0.486 | USP8 -0.0438 | USP9X -0.183 | UniProt O00487 -0.107
